PAFAH1B3 FP inh: inhibitors of human PAFAH1B3. Q15102. recombinant PAFAH1B3, FP-rhodamine probe, fluorescence polarization. hit rate 0.28% among 340,000. inhibition, % at 3.39 µM;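 active = inhibition above the screen-wide average of all tested compounds plus 3 SD, cut at about 25% in these data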;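 note: 0% = enzyme with DMSO only and 100% = wells lacking PAFAH1B3 protein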
Target sequence (Q15102 whole entry, looked up): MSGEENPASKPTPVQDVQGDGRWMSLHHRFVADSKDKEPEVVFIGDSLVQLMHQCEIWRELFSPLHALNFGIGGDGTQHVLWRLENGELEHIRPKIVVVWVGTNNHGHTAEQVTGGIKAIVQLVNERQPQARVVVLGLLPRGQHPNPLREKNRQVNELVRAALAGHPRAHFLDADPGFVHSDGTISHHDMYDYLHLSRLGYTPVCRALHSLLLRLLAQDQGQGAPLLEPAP
LYPLA1 inh: LYPLA1 (human) inhibition in PME1 counter-screen; inhibition, % at 5.9 µM; O75608; hit rate 0.16% among 320,000; recombinant LYPLA1, FP-Rh probe fluorescence polarization;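 active = inhibition above the mean of all tested compounds plus 3 SD, set per campaign, cut at about 14% in these data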;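 note: inhibitors block serine hydrolase probe labeling of LYPLA1 so polarization falls; 0% = enzyme with DMSO and 100% = wells lacking LYPLA1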
LYPLA2 counter: LYPLA2 (human) inhibition in PME1 counter-screen; O95372; recombinant LYPLA2, FP-Rh probe fluorescence polarization; AID 2177; hit rate 0.38% among 320,000; inhibition, % at 5.9 µM;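 active = inhibition above the screen-wide mean plus 3 SD, limit set per campaign, cut at about 26% in these data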;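 note: 0% = LYPLA2 with DMSO and 100% = wells lacking LYPLA2 enzyme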
PAFAH2 inh: PAFAH2 (human) inhibition | recombinant PAFAH2, FP-rhodamine activity probe, fluorescence polarization | Q99487 | inhibition, % at 3.39 µM | hit rate 0.99% among 340,000;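 active = inhibition above the mean over all tested compounds plus 3 SD, cut at about 30% in these data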;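 note: inhibitors block probe labeling of enzyme so polarization drops; 0% = enzyme with DMSO and 100% = wells lacking PAFAH2 protein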
PAFAH1B2 FP inh: blocks human PAF acetylhydrolase 1b catalytic subunit 2; inhibition, % at 3.39 µM; hit rate 1.2% among 340,000; P68402; recombinant PAFAH1B2, FP-rhodamine activity probe, fluorescence polarization;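 active = inhibition above the mean of all tested compounds plus 3 SD, cut at about 24% in these data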;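 note: 0% = enzyme with DMSO and 100% = wells lacking PAFAH1B2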
Target sequence (P68402 whole entry, looked up): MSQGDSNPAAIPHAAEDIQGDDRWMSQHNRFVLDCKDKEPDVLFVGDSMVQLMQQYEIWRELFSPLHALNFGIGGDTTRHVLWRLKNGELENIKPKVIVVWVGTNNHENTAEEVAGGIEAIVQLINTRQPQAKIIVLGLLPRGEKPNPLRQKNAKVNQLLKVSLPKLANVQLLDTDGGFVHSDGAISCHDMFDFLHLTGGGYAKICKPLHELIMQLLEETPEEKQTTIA
pPAFAH FP inh: pPAFAH (human) enzyme inhibition; inhibition, % at 3.39 µM; AID 463082; recombinant pPAFAH, FP-rhodamine probe fluorescence polarization; hit rate 1.5% among 330,000;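 active = inhibition above the mean inhibition across the screen plus 3 SD, cut at about 25% in these data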;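 note: inhibitors block binding of the rhodamine activity-based probe so polarization drops; 0% = enzyme with DMSO and 100% = wells lacking pPAFAH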
* = called active by the depositor; · = not tested or not shown. Most compounds without a hit are left out; they make up all but 2.9% or so of the library.

SMILES	PAFAH1B3 FP inh	LYPLA1 inh	LYPLA2 counter	PAFAH2 inh	PAFAH1B2 FP inh	pPAFAH FP inh
O=C(CSc1ccc(Cl)cc1)Nc1ccc(N2CCN(C(=O)c3ccco3)CC2)cc1	1.5	-3.1	2.0	10.5	25.9*	20.2
COc1ccccc1CNC(=O)COC(=O)Cc1c(Cl)cccc1Cl	11.9	0.3	-3.9	-1.4	-2.1	6.1
CC(=O)N1CCN(c2ccc(NC(=O)c3cc4ccccc4o3)cc2)CC1	1.4	3.6	8.3	-4.0	3.2	26.0*
CC1CC=C2C(C#N)=C(N)C(C#N)(C#N)C(c3cccs3)C2C1 (stereo unspecified)	-1.5	-1.8	-2.0	0.6	4.6	8.2
CCOc1ncccc1C(=O)OCC(=O)Nc1ccc(-c2nc3ccc(C)cc3s2)cc1	-3.0	-2.5	-9.7	17.6	0.1	24.6*
CC(C)(C)c1ccc(S(=O)(=O)N(CCCN2CCOCC2)Cc2cccs2)cc1	10.5	1.2	-3.4	29.9*	7.2	32.5*
COc1cc(/C=C2/C(=O)c3cccc([N+](=O)[O-])c3C2=O)c(Br)cc1O	40.4*	1.2	4.4	39.6*	16.5	32.0*
COc1ccc(C2=NN(c3nc(-c4ccccc4)c(CC(=O)O)s3)C(c3ccco3)C2)cc1 (stereo unspecified)	-7.3	-11.2	-11.6	3.2	-3.1	29.8*
CCNc1nc(Cl)nc(NC2CCCCC2)n1	7.3	0.0	-6.3	4.4	4.4	4.2
O=C(O)c1[nH]c2ccc(Cl)cc2c1CC(=O)N1CCN(c2ccccc2)CC1	5.7	1.8	-1.9	7.5	24.5*	4.9
O=S(=O)(Nc1ccccc1Cl)c1ccc(NS(=O)(=O)c2cccs2)cc1	11.4	3.1	11.4	14.6	13.1	26.0*
CN(C(=O)COC(=O)c1c2c(nc3ccccc13)/C(=C/c1cccc([N+](=O)[O-])c1)CCC2)C1CCS(=O)(=O)C1 (stereo unspecified)	-0.6	-5.2	-3.1	-14.2	-3.6	24.0
Nc1nn(S(=O)(=O)c2ccccc2)cc1-c1ccc([N+](=O)[O-])cc1	0.1	-4.9	-1.4	-1.4	32.0*	4.6
CN1CCN(CCC=C2c3ccccc3Sc3ccc(S(=O)(=O)N(C)C)cc32)CC1	2.8	-1.1	4.9	12.1	0.5	28.0*
Cc1noc(C)c1S(=O)(=O)N1CCC(C(=O)Nc2ccc(Br)cc2)CC1	-0.7	-1.1	-2.5	2.2	2.9	1.3
CC(=O)Nc1ccc(OCCCNC(=O)c2c(-c3ccccc3)noc2C)cc1	-3.5	1.5	1.8	-6.6	-1.2	2.8
CCCCn1c2c(c(=O)n(C)c1=O)C(c1ccc(OC)cc1)N1CCCCCC1=N2 (stereo unspecified)	-4.7	-1.2	-4.3	-4.4	-4.7	1.4
O=C(COC(=O)c1ccc(F)cc1Cl)NC1CCCCCCC1	7.7	·	·	85.9*	4.9	33.4*
Cc1[nH]c(N=Nc2ccccc2)nc1N=Nc1ccccc1	3.5	-2.8	-4.6	-2.5	4.2	25.4*
CCOc1ncccc1C(=O)OCC(=O)Nc1c(C)cc(C)cc1C	3.3	-0.9	-4.9	33.5*	5.1	26.4*
COc1ccc(C2C(C#N)=C(N)N(c3ccccc3)C3=C2C(=O)CCC3)cc1Cn1cc([N+](=O)[O-])cn1 (stereo unspecified)	4.1	-5.7	-4.7	0.1	4.4	16.8
O=C(O)COc1ccccc1/C=C1\SC(=S)N(NC(=O)c2ccccc2O)C1=O	-13.0	0.2	2.7	26.1	-1.3	9.6
Cc1cc(C)n(-c2ccc(C(=O)OCc3ccccc3)cc2)n1	-6.7	-0.9	2.6	-4.2	1.2	11.8
C=CCn1c(SCC(=O)O)nc2sc(CC)cc2c1=O	7.1	0.8	-4.6	-2.9	-0.5	1.1
NC(=O)N/N=C1\CCS(=O)(=O)c2ccc(F)cc21	3.8	1.1	-2.6	-1.6	4.6	2.8
SMILES	PAFAH1B3 FP inh	LYPLA1 inh	LYPLA2 counter	PAFAH2 inh	PAFAH1B2 FP inh	pPAFAH FP inh
COC(=O)C(CSCc1ccccc1)NC(=O)CSc1nc(N)cc(=O)[nH]1 (stereo unspecified)	1.0	-1.1	2.7	-1.5	6.8	-2.6
Cc1cccc(-n2c(SCc3cc(=O)n4ccsc4n3)nc3ccccc32)c1	-6.2	-14.1	-17.2	-14.2	-13.1	26.0*
CC(CC(=O)NCCc1ccc(Cl)cc1)S(=O)(=O)c1ccc2c(c1)NC(=O)CO2 (stereo unspecified)	3.3	-0.3	0.8	4.4	30.2*	4.3
CC(C)N(C(=O)COC(=O)c1cccc(S(=O)(=O)N2CC3(C)CC2CC(C)(C)C3)c1)C(C)C (stereo unspecified)	-2.9	·	·	6.7	12.4	·
O=c1[nH]nc(SCc2cc(Cl)ccc2Cl)c(=O)[nH]1	4.0	0.4	0.3	1.4	28.6*	0.1
CN(C(=O)COC(=O)C12CC3CC(CC(C3)C1)C2)c1c(N)n(Cc2ccccc2)c(=O)[nH]c1=O	-8.4	-4.6	-3.3	-14.6	5.5	-2.1
FC(F)Oc1ccc(N=C2SCC3CCCCN23)cc1 (stereo unspecified)	13.1	3.1	12.0	6.9	0.8	32.8*
CC(Oc1ccc(Cl)cc1)c1ccnn1S(=O)(=O)c1ccccc1 (stereo unspecified)	3.0	-2.6	-2.1	-3.7	50.6*	14.7
CCN1C(=O)[C@H]2[C@@H](c3ccc(-c4ccccc4)cc3)N[C@@](C)(C(=O)OC)[C@H]2C1=O	1.1	-3.8	-0.1	1.8	1.5	2.9
Oc1ccc(Nc2nc3ccccc3nc2Nc2ccc(O)cc2)cc1	39.5*	-13.4	-20.0	-35.2	26.7*	11.3
CCOc1ccc(OCC(=O)Nc2ccc(S(N)(=O)=O)cc2)cc1	3.2	1.9	9.8	-3.5	3.0	3.9
COC(=O)c1cc2c(-c3ccccc3)c(C)c3ccccn3c-2c1C(=O)OC	5.5	1.7	5.8	10.6	1.0	11.9
CCOC(=O)c1sc(Nc2nc3c(OC)cccc3s2)nc1C	8.1	1.6	7.9	7.8	-0.1	29.5*
C#CCOCCOCCOCCNc1nc(N2CCN(C(=O)CCCCCCCCCCNC(=O)[C@H]([C@@H](C)CC)n3cc(CCCCCN)nn3)CC2)nc(N2CCN(C(=O)CCCCCCCCCCNC(=O)[C@@H]([C@H](C)CC)n3cc(CCCCCN)nn3)CC2)n1	·	6.9	57.4*	·	·	0.6
COc1ccc(N(C(C)C(=O)N(C)Cc2ccccc2)S(C)(=O)=O)cc1 (stereo unspecified)	6.6	1.0	-4.2	-9.4	5.6	1.6
COc1cc(/C=C2\CCCc3c2nc2ccccc2c3C(=O)O)cc(Br)c1O	12.3	3.5	-1.3	6.4	2.1	12.1
CCOc1ccc(N(CC(=O)NN=C2CCN(C)CC2)S(C)(=O)=O)cc1	8.9	-2.8	-3.2	1.8	1.5	0.8
O=Nc1c(O)ccc2cc(S(=O)(=O)O)ccc12	22.6	·	·	4.0	9.6	·
CC1=NN(C(=O)c2ccc(Cn3cc(Br)c([N+](=O)[O-])n3)o2)C(O)(C(F)(F)F)C1 (stereo unspecified)	7.4	1.6	1.8	2.6	2.4	-0.1
Cn1cccc1CC(=O)NNC(=S)NC(=O)c1ccccc1Br	3.3	2.1	1.3	0.3	4.2	26.3*
Cn1cccc1CC(=O)NNC(=S)Nc1ccc(Cl)cc1Cl	3.8	1.4	4.2	-7.0	8.7	25.9*
